# Inconclusive results are not listed. Unmarked numbers belong to inactive results. Activity calls are given as the source filed them. Calls follow the shape of the full dose curve.
# Target: 5-hydroxytryptamine receptor 2A (Homo sapiens) (UniProt P28223)
# Test: 5-hydroxytryptamine receptor 2A (HTR2A) small molecule agonists, cell-based qHTS assay (AID 1963587); also: nearly all actives have a fitted effect of over 30% in size
# Conditions: HTR2A-CHO cells, calcium flux fluorescence, agonist mode; series mostly up to 76.8 µM; activation: at the top concentration
# Source text: National Center for Advancing Translational Sciences [NCATS]
# Division of Preclinical Innovation [DPI]
# U.S. Environmental Protection Agency [EPA]
# National Institutes of Environmental Health Sciences [NIEHS]
# National Toxicology Program [NTP]
# U.S. Food and Drug Administration [FDA]
# The HTR2A receptor is a subtype of the 5-HT2 receptor that belongs to the serotonin receptor family and is a G protein-coupled receptor (GPCR). The HTR2A-CHO cell line stably expressing human 5-hydroxytryptamine receptor 2A (HTR2A) can be used for screening agonists of interactions between 5-HT2 and its ligands. The HTR2A-CHO calcium flux assay is a homogeneous fluorescence-based assay for detecting the intracellular calcium level using FDSS kinetic plate reader system.
# HTR2A-CHO cells were dispensed at 2000 cells/3uL/well in 1536-well black-clear bottom plates using a Multidrop Dispenser. After the assay plates were incubated at a 37 C/5% CO2 incubator for 18 h, 3 uL of Dye Loading Buffer was transferred to the assay plate by a Flying Reagent Dispenser. The assay plates were incubated at 37 C for 1h. For agonist mode, 23 nL of compounds dissolved in DMSO, positive controls or DMSO only was transferred to the assay plate by a pin tool. The fluorescence intensity in the plates was measured using FDSS 7000EX kinetic plate reader for 2 min at 1 sec intervals.
# % is scaled to controls: 0 for no effect and ±100 for the full control effect; potency is read from the fitted curve at half-maximal effect.
# 5-hydroxytryptamine receptor 2A (Homo sapiens), sequence (P28223 whole entry, looked up): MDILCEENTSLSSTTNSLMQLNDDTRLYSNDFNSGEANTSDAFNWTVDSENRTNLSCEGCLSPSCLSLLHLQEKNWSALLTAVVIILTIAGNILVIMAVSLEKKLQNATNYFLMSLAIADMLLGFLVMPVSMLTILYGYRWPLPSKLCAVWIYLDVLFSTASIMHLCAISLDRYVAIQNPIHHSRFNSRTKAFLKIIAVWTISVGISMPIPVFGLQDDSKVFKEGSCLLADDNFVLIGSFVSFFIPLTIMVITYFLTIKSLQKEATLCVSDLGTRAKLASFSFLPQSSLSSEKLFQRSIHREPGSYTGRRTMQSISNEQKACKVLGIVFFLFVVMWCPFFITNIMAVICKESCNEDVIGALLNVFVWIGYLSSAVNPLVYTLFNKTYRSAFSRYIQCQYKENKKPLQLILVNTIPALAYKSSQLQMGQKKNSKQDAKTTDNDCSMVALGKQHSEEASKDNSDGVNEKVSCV
Compound,Potency,activation
CCCN(CCC)c1c([N+](=O)[O-])cc(C(F)(F)F)cc1[N+](=O)[O-],inactive,–
CC(c1ccc(O)cc1)(c1ccc(O)cc1)c1ccc(O)cc1,49 µM (active),–
CCOC(=O)COc1ccc(Cl)cc1Cl,–,-3.42%
O=C(Nc1ccc2[nH]ccc2c1)c1cc2cc(F)ccc2n1Cc1cccc(F)c1,–,-3.44%
NNC(=O)c1cccnc1,–,0.381%
CSC(C)(C)/C=N/O,–,-0.156%
ClCc1cccc(Cl)c1,–,-0.832% [at 35.6 µM]
C[N+]1(CCC(C(N)=O)(c2ccccc2)c2ccccc2)CCCCC1,–,0.352% [at 35.6 µM]
CCC(C)(C)C(=O)OC1=C(c2ccc(Cl)cc2Cl)C(=O)OC12CCCCC2,–,0.284%
Cc1ccn2nc(S(=O)(=O)Nc3c(F)cccc3F)nc2n1,–,-0.0011%
OC(c1ccccc1)(c1ccccc1)C1CCNCC1,–,-11.8% [at 35.6 µM]
Nc1ccccc1C(=O)OC/C=C/c1ccccc1,–,-0.0279%
CC(C)NCC(O)c1ccc([N+](=O)[O-])cc1 (stereo not given),–,14.8% [at 35.6 µM]
c1cc[c]([Sb]([c]2ccccc2)[c]2ccccc2)cc1,–,-0.449%
Cc1nnc2n1-c1sc(CCc3ccc(CC(C)C)cc3)cc1C(c1ccccc1Cl)=NC2C (stereo not given),–,10.6% [at 35.6 µM]
CNN,–,0.582%
O=C(O)C1(c2ccc3c(c2)OC[C@H](Cc2ccc(-c4ccccc4)cc2)[C@H]3O)CCCC1,54.9 µM (active),–
CC(C)CCCCCCCOC(=O)c1ccccc1C(=O)OCCCCCCCC(C)C,–,-0.673%
COc1c2c(cc3c1OCO3)CCN(C)C2,1.2 µM (active),–
CC(C)COP(=O)(OCC(C)C)OCC(C)C,–,1.34%

Compound,Potency,activation
O=C(O)c1cccc(Cl)c1,–,-0.106%
Oc1ccccc1Br,–,-6.47%
CC(C)(C)c1ccc(OP(=O)(Oc2ccccc2)Oc2ccccc2)cc1,–,16.1%
CCOP(=S)(S)OCC,–,0.512%
c1ccc2cc3c(cc2c1)-c1cccc2cccc-3c12,–,-2.02%
CC(=O)/C=C/c1ccc2c(c1)OCO2,–,-8.67%
CCOP(=O)(SC(C)CC)N1CCSC1=O (stereo not given),–,0.123%
CC(=O)[O-].CC(=O)[O-].[Hg+2],49 µM (active),–
COc1cc(C[C@@H](C)N)c(OC)cc1C,0.0105 µM (active),–
c1cc[c]([Hg][c]2ccccc2)cc1,–,0.211%
CCC[CH2][Sn]([CH2]CCC)([CH2]CCC)[O]C(=O)c1ccccc1,21.9 µM (active),–
CCOP(=O)(N=C1SCCS1)OCC,–,0.79%
N#CCCSCCC#N,–,1.13%
O=C(O)c1cc(I)cc(I)c1I,–,0.962%
CC#Cc1cc(C)nc(Nc2ccccc2)n1,–,-2.23%
CCC(COC(=O)c1cc(OC)c(OC)c(OC)c1)(c1ccccc1)N(C)C (stereo not given),–,-0.815% [at 35.6 µM]
CC1(C)[C@H](C=C(Cl)Cl)[C@@H]1C(=O)O[C@@H](C#N)c1cccc(Oc2ccccc2)c1,–,-0.0461%
O=NN1CCNCC1,–,-1.7%
CC(=O)CN(CC(C)=O)N=O,–,2.81%
C=CC(=O)N(C)C,–,-2.21%

# Reference: PubChem BioAssay (Tox21)
